# Measured values from article PMC7862700, “An all-to-all approach to the identification of sequence-specific readers for epigenetic DNA modifications on cytosine”.
# How the values were obtained:
# Assay in all cases: DAPPL (digital affinity profiling via proximity ligation, sequencing); 10 mM Tris-HCl pH 7.5, 50 mM NaCl, 1 mM DTT, 4% glycerol, room temperature, 30 min; GST-TFs on glutathione beads, 16-mer random dsDNA library, 0.1% formaldehyde crosslink after washing; high values mean tight binding
# FEV = target: T1, FEV (Homo sapiens, UniProt Q99581 1-238); details: protein: recombinant; tags: N-terminal GST; dsDNA, one strand shown
# T1 sequence: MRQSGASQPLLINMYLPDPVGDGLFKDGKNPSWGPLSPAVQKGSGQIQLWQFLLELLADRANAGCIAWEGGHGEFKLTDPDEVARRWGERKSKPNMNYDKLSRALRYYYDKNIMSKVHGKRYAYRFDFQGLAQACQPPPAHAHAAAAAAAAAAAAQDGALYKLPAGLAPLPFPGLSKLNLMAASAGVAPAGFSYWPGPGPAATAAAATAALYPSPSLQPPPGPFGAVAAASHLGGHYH
# Procedure, shortened: (§1)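 Human transcription factors carrying a GST fusion were produced in yeast, bound to glutathione beads, tagged with DNA barcodes and pooled together with a tag-only sample. Each pool was held with 200 nmole of a random double-stranded 16-mer DNA library in Tris/NaCl/DTT/glycerol buffer for 30 min at room temperature, then washed, crosslinked in 0.1% formaldehyde, proximity-ligated with BsaI/T4 ligase (1 h, 37 °C), PCR-amplified and sequenced on an Illumina NextSeq500. Binding signal is the read frequency of each hexamer for a given factor divided by its frequency in the tag-only sample.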
# ETV5 = ETV5 (Homo sapiens, UniProt P41161 1-510); details: protein: recombinant; tags: N-terminal GST; dsDNA, one strand shown
# Procedure, shortened: as §1
# HSF1 = HSF1 (Homo sapiens, UniProt Q00613 1-529); details: protein: recombinant; tags: N-terminal GST; chain copies: 3; dsDNA, one strand shown
# Procedure, shortened: as §1
# SPIC = target: T2, SPIC (Homo sapiens, UniProt Q8N5J4 1-248); details: protein: recombinant; tags: N-terminal GST; dsDNA, one strand shown
# T2 sequence: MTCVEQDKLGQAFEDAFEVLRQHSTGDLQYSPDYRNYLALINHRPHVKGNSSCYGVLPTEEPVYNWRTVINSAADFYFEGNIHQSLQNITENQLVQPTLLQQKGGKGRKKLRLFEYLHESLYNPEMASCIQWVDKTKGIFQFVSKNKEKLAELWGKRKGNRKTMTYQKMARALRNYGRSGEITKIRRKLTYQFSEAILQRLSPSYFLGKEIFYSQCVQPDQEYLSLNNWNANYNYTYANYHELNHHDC
# Procedure, shortened: as §1
# ELF4 = ELF4 (Homo sapiens, UniProt Q99607 1-663); details: protein: recombinant; tags: N-terminal GST; dsDNA, one strand shown
# Procedure, shortened: as §1
# ELK4 = target: T3, ELK4 (Homo sapiens, UniProt P28324-2 1-405); details: protein: recombinant; tags: N-terminal GST; dsDNA, one strand shown
# T3 sequence: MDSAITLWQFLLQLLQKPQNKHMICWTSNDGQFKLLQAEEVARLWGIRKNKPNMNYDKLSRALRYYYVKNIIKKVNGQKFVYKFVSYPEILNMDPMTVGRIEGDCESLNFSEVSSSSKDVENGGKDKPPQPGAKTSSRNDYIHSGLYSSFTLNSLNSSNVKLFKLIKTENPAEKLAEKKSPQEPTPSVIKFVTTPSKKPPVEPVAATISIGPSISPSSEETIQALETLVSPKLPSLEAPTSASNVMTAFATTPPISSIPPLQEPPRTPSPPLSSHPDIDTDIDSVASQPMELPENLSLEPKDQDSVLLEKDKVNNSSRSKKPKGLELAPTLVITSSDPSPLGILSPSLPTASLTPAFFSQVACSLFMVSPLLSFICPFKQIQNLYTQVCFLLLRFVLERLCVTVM
# Procedure, shortened: as §1
# ETV2 = target: T4, ETV2 (Homo sapiens, UniProt O00321 1-342); details: protein: recombinant; tags: N-terminal GST; dsDNA, one strand shown
# T4 sequence: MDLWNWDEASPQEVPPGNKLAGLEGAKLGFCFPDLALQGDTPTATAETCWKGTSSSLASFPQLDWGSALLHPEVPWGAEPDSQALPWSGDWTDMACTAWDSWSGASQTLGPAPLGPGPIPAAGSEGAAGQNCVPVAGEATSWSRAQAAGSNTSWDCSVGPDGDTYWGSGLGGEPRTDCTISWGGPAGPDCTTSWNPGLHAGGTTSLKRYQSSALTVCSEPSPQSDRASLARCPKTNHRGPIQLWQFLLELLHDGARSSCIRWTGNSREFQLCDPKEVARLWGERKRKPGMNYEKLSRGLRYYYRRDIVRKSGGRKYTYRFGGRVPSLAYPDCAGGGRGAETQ
# Procedure, shortened: as §1
# ELF3 = target: T5, ELF3 (Homo sapiens, UniProt P78545 1-371); details: protein: recombinant; tags: N-terminal GST; dsDNA, one strand shown
# T5 sequence: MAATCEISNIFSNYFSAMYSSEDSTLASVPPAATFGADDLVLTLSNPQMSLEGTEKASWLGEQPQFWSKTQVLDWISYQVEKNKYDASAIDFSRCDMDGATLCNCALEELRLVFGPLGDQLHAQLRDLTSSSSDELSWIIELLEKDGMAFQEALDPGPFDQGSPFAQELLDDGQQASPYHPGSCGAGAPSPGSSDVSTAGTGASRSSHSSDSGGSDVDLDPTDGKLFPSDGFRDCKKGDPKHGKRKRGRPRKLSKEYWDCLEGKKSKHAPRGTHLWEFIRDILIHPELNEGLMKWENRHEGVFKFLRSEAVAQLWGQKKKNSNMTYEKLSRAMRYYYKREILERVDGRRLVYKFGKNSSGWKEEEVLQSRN
# Procedure, shortened: as §1
# CRX = CRX (Homo sapiens, UniProt O43186 1-299); details: protein: recombinant; tags: N-terminal GST; dsDNA, one strand shown
# Procedure, shortened: as §1
# ELF4, sequence (Q99607 whole entry): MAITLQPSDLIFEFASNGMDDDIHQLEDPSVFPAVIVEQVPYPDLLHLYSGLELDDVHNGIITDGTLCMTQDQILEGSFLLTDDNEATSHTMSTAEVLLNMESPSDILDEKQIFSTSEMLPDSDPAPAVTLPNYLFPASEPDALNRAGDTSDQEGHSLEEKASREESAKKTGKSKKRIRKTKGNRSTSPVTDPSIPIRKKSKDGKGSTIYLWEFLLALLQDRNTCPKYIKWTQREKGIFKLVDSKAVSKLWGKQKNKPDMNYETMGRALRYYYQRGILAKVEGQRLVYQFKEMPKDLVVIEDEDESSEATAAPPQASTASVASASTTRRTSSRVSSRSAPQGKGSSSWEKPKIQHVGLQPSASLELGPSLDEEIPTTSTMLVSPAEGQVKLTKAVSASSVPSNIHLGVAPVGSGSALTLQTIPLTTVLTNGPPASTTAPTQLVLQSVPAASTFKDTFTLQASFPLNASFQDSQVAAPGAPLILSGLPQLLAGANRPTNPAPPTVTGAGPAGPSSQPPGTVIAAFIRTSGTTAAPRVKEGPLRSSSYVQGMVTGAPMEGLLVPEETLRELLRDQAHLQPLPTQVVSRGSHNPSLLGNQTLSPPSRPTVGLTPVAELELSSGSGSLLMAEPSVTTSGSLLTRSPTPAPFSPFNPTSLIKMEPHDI
# HSF1, sequence (Q00613 whole entry): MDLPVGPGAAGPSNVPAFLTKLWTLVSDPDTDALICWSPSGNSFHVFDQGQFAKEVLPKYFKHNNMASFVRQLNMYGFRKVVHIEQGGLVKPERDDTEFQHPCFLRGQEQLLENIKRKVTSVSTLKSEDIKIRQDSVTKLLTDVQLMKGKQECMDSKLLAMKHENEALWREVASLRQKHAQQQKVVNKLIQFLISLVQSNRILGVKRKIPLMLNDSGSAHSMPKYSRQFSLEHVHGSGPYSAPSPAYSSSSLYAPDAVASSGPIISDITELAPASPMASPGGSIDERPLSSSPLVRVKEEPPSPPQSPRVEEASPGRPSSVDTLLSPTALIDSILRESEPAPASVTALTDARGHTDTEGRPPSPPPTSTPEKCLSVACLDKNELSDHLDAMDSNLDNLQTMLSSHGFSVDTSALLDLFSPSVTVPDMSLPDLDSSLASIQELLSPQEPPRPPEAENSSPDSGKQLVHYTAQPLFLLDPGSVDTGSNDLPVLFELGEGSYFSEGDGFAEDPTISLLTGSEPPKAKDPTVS
# ETV5, sequence (P41161 whole entry): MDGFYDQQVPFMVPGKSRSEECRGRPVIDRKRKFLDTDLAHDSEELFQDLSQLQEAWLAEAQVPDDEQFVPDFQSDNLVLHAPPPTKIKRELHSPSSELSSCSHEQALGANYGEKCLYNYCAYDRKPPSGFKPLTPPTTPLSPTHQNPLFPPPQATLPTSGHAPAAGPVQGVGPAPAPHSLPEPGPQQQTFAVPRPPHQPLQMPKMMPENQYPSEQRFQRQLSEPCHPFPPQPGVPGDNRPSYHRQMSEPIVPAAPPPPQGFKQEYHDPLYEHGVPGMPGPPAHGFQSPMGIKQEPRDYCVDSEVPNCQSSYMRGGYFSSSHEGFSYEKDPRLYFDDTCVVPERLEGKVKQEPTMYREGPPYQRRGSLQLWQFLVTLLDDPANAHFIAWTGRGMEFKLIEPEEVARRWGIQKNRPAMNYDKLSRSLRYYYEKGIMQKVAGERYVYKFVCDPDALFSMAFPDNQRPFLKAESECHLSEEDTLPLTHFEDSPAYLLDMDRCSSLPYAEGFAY
# CRX, sequence (O43186 whole entry): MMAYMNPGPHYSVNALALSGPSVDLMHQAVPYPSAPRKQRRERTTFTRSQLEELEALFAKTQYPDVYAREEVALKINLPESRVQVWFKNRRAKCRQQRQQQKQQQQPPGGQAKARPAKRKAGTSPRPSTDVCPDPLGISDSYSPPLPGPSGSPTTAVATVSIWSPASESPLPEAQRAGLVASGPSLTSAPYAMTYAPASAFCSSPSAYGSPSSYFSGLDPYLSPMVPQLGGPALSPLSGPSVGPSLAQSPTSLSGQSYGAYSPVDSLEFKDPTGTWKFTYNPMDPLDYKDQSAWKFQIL
sequence,measurement,setting,value
TTAACG,binding signal,FEV,"1.13 fold enrichment (6-mer frequency, TF over GST control)"
same,binding signal,ETV5,"1.22 fold enrichment (6-mer frequency, TF over GST control)"
same,binding signal,HSF1,"1.73 fold enrichment (6-mer frequency, TF over GST control)"
same,binding signal,SPIC,"1.11 fold enrichment (6-mer frequency, TF over GST control)"
same,binding signal,ELF4,"1.15 fold enrichment (6-mer frequency, TF over GST control)"
same,binding signal,ELK4,"1.17 fold enrichment (6-mer frequency, TF over GST control)"
same,binding signal,ETV2,"1.17 fold enrichment (6-mer frequency, TF over GST control)"
same,binding signal,ELF3,"1.27 fold enrichment (6-mer frequency, TF over GST control)"
same,binding signal,CRX,"2.66 fold enrichment (6-mer frequency, TF over GST control)"
